# Test results published in PubChem BioAssay.
# Values without a mark were called inactive. The list shows a part of the results. Active and inactive are the calls of the source.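 Rule for the calls, unless noted: active = inhibition above a set limit taken from the earlier primary screen (cut at about 63% in these data); inactive = the rest.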
# How the values were obtained:
# [1] = biological target: Neuropeptide Y receptor type 2 (Homo sapiens) (UniProt P49146); assay: human Y2 receptor positive modulation or activation – cell-based, confirmation (AID 1539; in the data active = activation above about 33%); conditions: cell-based NPY-Y2 potentiator/agonist assay; at 3.6 µM; active compounds read high
# [2] = biological target: Neuropeptide Y receptor type 1 (Homo sapiens) (UniProt P25929); assay: human Y1 receptor positive modulation or activation – cell-based, fluorescence, counter-screen for NPY-Y2 potentiator project (AID 1651; in the data active = activation above about 45%;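 note: cells stimulated with submaximal NPY then isoproterenol with phosphodiesterase inhibitor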); conditions: Y1 HEK293-CNG cells, membrane potential fluorescence; at 3.6 µM; active compounds read high
# [3] = biological target: Neuropeptide Y receptor type 1 (Homo sapiens) (UniProt P25929); assay: human Y1 receptor agonism, CNGC membrane potential – cell-based, fluorescence, selectivity assay for NPY-Y2 potentiator project (AID 1702;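 active = activation above the mean of DMSO-only control wells plus 3 SD, cut at about 18% in these data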;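 note: cells stimulated with 1 µM isoproterenol plus the PDE inhibitor Ro 20-1724; 0% = isoproterenol with DMSO and no NPY and 100% = 40 nM NPY; Y1 agonists lower the membrane potential dye signal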); conditions: HEK293 Y1-CNGC, at 3.6 µM, active compounds read high
# [4] = blockers of isoproterenol-driven CNG channel signal – cell-based, HEK293-CNG parental, membrane potential fluorescence, counter-screen for NPY-Y2 potentiator project (AID 1703;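 active = inhibition above the control-well mean plus 3 SD of those wells, cut at about 22% in these data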;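 note: 0% = DMSO with isoproterenol and 100% = DMSO without isoproterenol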); conditions: isoproterenol cAMP, at 3.6 µM, active compounds read high
# [5] = biological target: Neuropeptide Y receptor type 2 (Homo sapiens) (UniProt P49146); assay: agonism at human Y2 receptor without NPY – cell-based, fluorescence, counter-screen for NPY-Y2 potentiator project (AID 1710;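 active = activation above the mean of solvent-only control wells plus 3 SD, cut at about 10% in these data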;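 note: cells stimulated by isoproterenol with no NPY added so direct agonism is tested; 0% = DMSO with isoproterenol alone and 100% = NPY at EC100 plus isoproterenol; agonism lowers probe fluorescence through less cAMP and CNG channel opening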); conditions: HEK293 Y2/CNGC cells, membrane potential fluorescence, agonist mode; at 3.6 µM; active compounds read high
# [6] = suppression of KLF5 promoter-driven luciferase – DLD-1 cells, luminescence, confirmation (AID 1834); conditions: DLD-1 KLF5 promoter firefly luciferase reporter, at 4 µM, active compounds read high;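 note: 0% = DMSO wells and 100% = LY294002 at 200 µM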
# [7] = IEC-6 intestinal cell killing – luminescence, triplicate, cytotoxicity control for KLF5 inhibitor project (AID 1905; in the data active = inhibition above about 23%;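 note: cells exposed to compounds for 48 hours before viability read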); conditions: IEC-6 rat intestinal cells, viability luminescence; at 4 µM; active compounds read high
# [8] = system: transactivating tegument protein VP16 (Human herpesvirus 1); assay: compounds suppressing VP16-driven luciferase signal – cell-based, luminescence, single concentration, counter-screen for SRC2 inhibitor project (AID 652007; in the data active = inhibition above about 36%); conditions: cell-based VP16 transactivation luciferase reporter, at 8.9 µM, active compounds read high
# [9] = biological target: Nuclear receptor coactivator 2 (Homo sapiens) (UniProt Q15596); assay: inhibition of GAL4-SRC2 driven luciferase expression – cell-based, luminescence, HEK293, triplicate, confirmation (AID 652008;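 active = mean inhibition above 46.5%, the solvent-only control mean plus 3 SD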;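 note: 0% = DMSO-treated cells and 100% = Gossypol at 36 µM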); conditions: HEK293 GAL4-SRC2 luciferase reporter, at 8.9 µM, active compounds read high
# [10] = biological target: Nuclear receptor coactivator 3 (Homo sapiens) (UniProt Q9Y6Q9); assay: NCOA3 GAL4-fusion reporter inhibition – cell-based, luminescence, quadruplicate, confirmation (AID 588792;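 active = mean inhibition over 43.08%, the solvent-only control mean plus 3 SD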;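 note: 0% = DMSO treated cells and 100% = gossypol at 36 µM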); conditions: HEK293 GAL4-SRC3 luciferase reporter, at 3.6 µM, active compounds read high
# [11] = system: transactivating tegument protein VP16 (Human herpesvirus 1), Gal4-VP16 luciferase reporter; assay: repression of VP16-driven luciferase reporter – cell-based, luminescence, high throughput, counter-screen for SRC3 inhibitor project (AID 588794; in the data active = inhibition above about 30%); conditions: mammalian cells, at 3.6 µM, active compounds read high
# [12] = biological target: Nuclear receptor coactivator 1 (Homo sapiens) (UniProt Q15788); assay: NCOA1 GAL4-fusion reporter inhibition – cell-based, luminescence, quadruplicate, confirmation (AID 588820;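 active = mean inhibition above 46.68%, the untreated control wells mean plus 3 SD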;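 note: 0% = DMSO wells and 100% = gossypol 36 µM treated wells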); conditions: HEK293 GAL4-SRC1 luciferase reporter, at 3.6 µM, active compounds read high
# [13] = repression of VP16-driven luciferase reporter – cell-based, luminescence, high throughput, counter-screen for SRC1 inhibitor project (AID 588824; in the data active = inhibition above about 25%); conditions: cell-based VP16 transactivation luciferase luminescence; at 3.6 µM; active compounds read high
# [14] = biological target: Photoreceptor-specific nuclear receptor (Homo sapiens) (UniProt Q9Y5X4); assay: retest of NR2E3-NCOR disrupting agonists – cell-based, luminescence, CHO-S two-hybrid, confirmation (AID 624378;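 active = average inhibition above a cutoff equal to the mean inhibition of all tested compounds plus one SD, cut at about 70% in these data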;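 note: 0% = DMSO in NR2E3 cells and 100% = DMSO in cells lacking NR2E3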); conditions: CHO-S mammalian two-hybrid NR2E3-NCOR, luciferase luminescence; at 3.98 µM; active compounds read high
# [15] = nonselective effects on VP16 transactivation – cell-based, luminescence, CHO-S, high throughput, counter-screen for NR2E3 agonist project, confirmation (AID 624379;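 active = mean inhibition above a cutoff equal to the average over all tested compounds plus one standard deviation, cut at about 70% in these data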;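 note: 0% = DMSO with VP16-transfected cells and 100% = DMSO with cells lacking VP16; higher means less reporter light so more repression of VP16 activity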); conditions: CHO-S GAL4-VP16 luciferase reporter, at 3.98 µM, active compounds read high
# [16] = StAR promoter reporter inhibitors, counter-screen for LRH-1 inverse agonist project, cell-based, luminescence, high throughput (AID 651611; in the data active = inhibition above about 28%); conditions: StAR promoter luciferase reporter counterscreen, at 3.6 µM, active compounds read high
# [17] = biological target: Nuclear receptor subfamily 5 group A member 2 (Homo sapiens) (UniProt O00482); assay: NR5A2 activity suppression in reporter cells – cell-based, luminescence, confirmation (AID 651613; in the data active = inhibition above about 42%;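 note: HEK293T cells co-transfected with LRH-1 and StAR promoter luciferase reporter; 0% = vehicle wells and 100% = parental cells lacking receptor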); conditions: cell-based LRH-1 luciferase reporter, inverse agonism; at 3.6 µM; active compounds read high
# [18] = biological target: Steroidogenic factor 1 (Homo sapiens) (UniProt Q13285); assay: inverse agonism at SF1 nuclear receptor – cell-based, luminescence, high throughput, counter-screen for LRH-1 inverse agonist project (AID 651614; in the data active = inhibition above about 44%;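 note: cells cotransfected with StAR promoter reporter and SF1 expression vector; 0% = vehicle on cells with receptor and 100% = vehicle on cells lacking receptor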); conditions: cell-based SF1 luciferase reporter, at 3.6 µM, active compounds read high
# [19] = compounds suppressing VP16-driven luciferase signal – cell-based, luminescence, high throughput, counter-screen for LRH-1 inverse agonist project (AID 651615; in the data active = inhibition above about 33%); conditions: Gal4-VP16 luciferase reporter cells, at 3.6 µM, active compounds read high
# [20] = VP16-driven transactivation reporter suppression – cell-based, luminescence, HEK293, counter-screen for COUP-TFII antagonist project (AID 687007; in the data active = inhibition above about 13%); conditions: HEK293 Gal4-VP16 luciferase reporter, at 8.5 µM, active compounds read high
# [21] = biological target: COUP transcription factor 2 (Homo sapiens) (UniProt P24468); assay: retest of COUP-TFII reporter suppressors – cell-based, luciferase reporter, HEK293, triplicate, confirmation (AID 687008;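 active = mean inhibition over three repeats above a set limit taken from the earlier primary screen, cut at about 38% in these data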;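 note: 100% = cells given the luciferase reporter alone without the COUP-TF2 vector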); conditions: HEK293 NGFI-A luciferase reporter, luminescence; at 8.5 µM; active compounds read high
# [22] = biological target: Galanin receptor type 2 (Homo sapiens) (UniProt O43603); assay: blockers of human galanin receptor 2 – cell-based, confirmation (AID 866; in the data active = inhibition above about 27%;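 note: cells stimulated with galanin at about its EC80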); conditions: GALR2-expressing cells, antagonist mode, at 4 µM, active compounds read high
# [23] = nonspecific BLA reporter inhibition – CHO NFAT-bla cells, FRET readout, counter-screen for GALR2 antagonist project, confirmation (AID 867;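 active = inhibition above the mean inhibition across tested compounds plus 3 SD, cut at about 27% in these data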;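 note: 0% = 500 nM thapsigargin stimulated wells and 100% = unstimulated BSA only wells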); conditions: beta-lactamase FRET, thapsigargin-stimulated, at 4.2 µM, active compounds read high
# [24] = biological target: Sphingosine 1-phosphate receptor 4 (Homo sapiens) (UniProt O95977); assay: blockers of human S1P4 signalling – cell-based, confirmation (AID 1524; in the data active = inhibition above about 30%); conditions: S1P4-expressing cell line, antagonist mode, reporter read-out; at 4.98 µM; active compounds read high
# [25] = biological target: Sphingosine 1-phosphate receptor 1 (Homo sapiens) (UniProt P21453); assay: blockade of human S1P1 receptor – cell-based, counter-screen for S1P4 antagonist project (AID 1564; in the data active = inhibition above about 40%;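 note: receptor stimulated with S1P near its EC80; 0% = agonist stimulated wells and 100% = vehicle only wells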); conditions: cell-based S1P1 antagonist counterscreen, at 4.98 µM, active compounds read high
# [26] = biological target: Receptor-interacting serine/threonine-protein kinase 2 (Homo sapiens) (UniProt O43353); assay: inhibitors of RIPK2 association with NOD2 – fluorescence, CHO cells, BLA complementation, triplicate, confirmation (AID 624370;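 active = mean inhibition across replicates above a set limit taken from the earlier primary screen, cut at about 21% in these data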;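 note: 0% = DMSO-only wells and the high end = clavulanate BLA-blocked wells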); conditions: CCF4 FRET, at 4.98 µM, active compounds read high
# [27] = BLA reporter readout interference – cell-based, CHO-K1 CMV-bla, CCF4 FRET, fluorescence, artefact control for NOD2-RIPK2 interaction inhibitor project, confirmation (AID 624371;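 active = mean inhibition above the low-control mean inhibition plus three low-control SD, cut at about 11% in these data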;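 note: 0% = DMSO only wells and 100% = clavulanate high control wells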); conditions: CCF4 FRET ratio, counterscreen, at 4.98 µM, active compounds read high
# Chain of Neuropeptide Y receptor type 1 (Homo sapiens) (P25929 whole entry, looked up): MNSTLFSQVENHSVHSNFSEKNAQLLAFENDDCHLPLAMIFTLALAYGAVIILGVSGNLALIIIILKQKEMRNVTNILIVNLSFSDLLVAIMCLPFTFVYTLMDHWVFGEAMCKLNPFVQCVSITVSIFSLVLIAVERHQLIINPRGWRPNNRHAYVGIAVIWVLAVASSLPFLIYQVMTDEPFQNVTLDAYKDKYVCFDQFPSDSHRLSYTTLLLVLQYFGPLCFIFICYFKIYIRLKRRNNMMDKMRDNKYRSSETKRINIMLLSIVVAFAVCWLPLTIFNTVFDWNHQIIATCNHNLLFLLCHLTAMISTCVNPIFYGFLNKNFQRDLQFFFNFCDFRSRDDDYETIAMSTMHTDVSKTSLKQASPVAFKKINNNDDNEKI
# Chain of Nuclear receptor coactivator 2 (Homo sapiens) (Q15596 whole entry, looked up, the tested form may be a part): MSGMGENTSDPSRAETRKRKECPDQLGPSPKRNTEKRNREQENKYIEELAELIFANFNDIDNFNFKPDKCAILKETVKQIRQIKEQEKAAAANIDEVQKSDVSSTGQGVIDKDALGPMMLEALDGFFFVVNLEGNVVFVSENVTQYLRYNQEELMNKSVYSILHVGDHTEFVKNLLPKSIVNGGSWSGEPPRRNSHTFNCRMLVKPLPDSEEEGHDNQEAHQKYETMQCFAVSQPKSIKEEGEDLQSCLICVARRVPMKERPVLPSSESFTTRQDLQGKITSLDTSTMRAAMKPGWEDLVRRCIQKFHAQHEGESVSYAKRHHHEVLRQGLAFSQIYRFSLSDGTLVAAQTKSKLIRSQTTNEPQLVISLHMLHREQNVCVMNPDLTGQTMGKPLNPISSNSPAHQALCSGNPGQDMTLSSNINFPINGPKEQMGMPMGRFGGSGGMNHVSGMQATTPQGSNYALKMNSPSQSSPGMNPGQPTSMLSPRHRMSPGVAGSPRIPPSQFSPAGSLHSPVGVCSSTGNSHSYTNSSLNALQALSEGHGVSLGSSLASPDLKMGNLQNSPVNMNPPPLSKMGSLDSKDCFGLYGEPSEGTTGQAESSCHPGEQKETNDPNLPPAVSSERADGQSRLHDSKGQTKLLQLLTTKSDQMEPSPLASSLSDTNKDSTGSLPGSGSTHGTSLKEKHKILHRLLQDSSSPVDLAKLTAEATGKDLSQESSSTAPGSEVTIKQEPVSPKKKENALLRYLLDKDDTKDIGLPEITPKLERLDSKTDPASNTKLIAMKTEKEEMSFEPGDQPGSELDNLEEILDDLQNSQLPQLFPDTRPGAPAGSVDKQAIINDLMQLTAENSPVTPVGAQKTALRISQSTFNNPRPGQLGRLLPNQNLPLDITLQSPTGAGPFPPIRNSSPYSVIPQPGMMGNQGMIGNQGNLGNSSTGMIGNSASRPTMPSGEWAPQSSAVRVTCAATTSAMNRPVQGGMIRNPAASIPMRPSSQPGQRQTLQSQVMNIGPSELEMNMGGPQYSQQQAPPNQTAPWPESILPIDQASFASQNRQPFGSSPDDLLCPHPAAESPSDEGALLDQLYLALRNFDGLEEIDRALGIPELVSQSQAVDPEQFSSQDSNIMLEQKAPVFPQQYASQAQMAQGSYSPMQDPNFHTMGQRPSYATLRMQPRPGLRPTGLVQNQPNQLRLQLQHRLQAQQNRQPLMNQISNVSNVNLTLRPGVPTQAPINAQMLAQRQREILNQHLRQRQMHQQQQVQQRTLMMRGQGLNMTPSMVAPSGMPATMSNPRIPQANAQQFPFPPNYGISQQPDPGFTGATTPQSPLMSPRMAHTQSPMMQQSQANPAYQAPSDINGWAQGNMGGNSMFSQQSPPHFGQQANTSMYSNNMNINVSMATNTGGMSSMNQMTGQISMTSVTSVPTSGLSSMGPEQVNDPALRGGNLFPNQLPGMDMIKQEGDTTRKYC
# Chain of Neuropeptide Y receptor type 2 (Homo sapiens) (P49146 whole entry, looked up): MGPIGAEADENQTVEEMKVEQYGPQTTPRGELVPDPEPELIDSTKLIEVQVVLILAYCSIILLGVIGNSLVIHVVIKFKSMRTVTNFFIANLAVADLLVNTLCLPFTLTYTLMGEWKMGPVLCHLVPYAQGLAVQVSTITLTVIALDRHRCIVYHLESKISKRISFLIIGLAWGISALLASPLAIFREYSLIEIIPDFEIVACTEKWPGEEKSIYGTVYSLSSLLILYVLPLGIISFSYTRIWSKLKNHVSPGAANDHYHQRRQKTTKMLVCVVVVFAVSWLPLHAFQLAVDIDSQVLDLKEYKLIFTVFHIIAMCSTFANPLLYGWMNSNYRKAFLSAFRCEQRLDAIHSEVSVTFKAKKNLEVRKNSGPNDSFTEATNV
# Chain of COUP transcription factor 2 (Homo sapiens) (P24468 whole entry, looked up): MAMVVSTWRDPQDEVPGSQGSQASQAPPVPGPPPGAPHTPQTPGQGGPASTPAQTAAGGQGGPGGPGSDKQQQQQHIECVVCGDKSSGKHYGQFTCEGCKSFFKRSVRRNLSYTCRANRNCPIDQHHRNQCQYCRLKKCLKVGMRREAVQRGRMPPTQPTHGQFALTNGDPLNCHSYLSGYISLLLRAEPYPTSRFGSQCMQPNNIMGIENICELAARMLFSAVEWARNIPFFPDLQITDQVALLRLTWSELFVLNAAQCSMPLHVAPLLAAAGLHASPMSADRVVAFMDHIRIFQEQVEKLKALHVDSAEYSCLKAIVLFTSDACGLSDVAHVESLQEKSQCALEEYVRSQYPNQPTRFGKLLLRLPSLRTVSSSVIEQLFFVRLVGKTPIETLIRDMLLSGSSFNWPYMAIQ
# Chain of Sphingosine 1-phosphate receptor 4 (Homo sapiens) (O95977 whole entry, looked up): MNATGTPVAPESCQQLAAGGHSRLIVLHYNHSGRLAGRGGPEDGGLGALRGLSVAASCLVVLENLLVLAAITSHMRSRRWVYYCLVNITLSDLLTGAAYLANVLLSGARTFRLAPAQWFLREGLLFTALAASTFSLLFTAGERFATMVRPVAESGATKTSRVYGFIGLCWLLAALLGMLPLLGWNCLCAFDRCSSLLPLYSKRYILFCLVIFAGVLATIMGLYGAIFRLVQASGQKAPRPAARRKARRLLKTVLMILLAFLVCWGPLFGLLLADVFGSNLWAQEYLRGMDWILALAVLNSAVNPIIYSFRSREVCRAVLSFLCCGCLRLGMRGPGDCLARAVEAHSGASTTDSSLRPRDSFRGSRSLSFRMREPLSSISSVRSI
# Chain of Sphingosine 1-phosphate receptor 1 (Homo sapiens) (P21453 whole entry, looked up): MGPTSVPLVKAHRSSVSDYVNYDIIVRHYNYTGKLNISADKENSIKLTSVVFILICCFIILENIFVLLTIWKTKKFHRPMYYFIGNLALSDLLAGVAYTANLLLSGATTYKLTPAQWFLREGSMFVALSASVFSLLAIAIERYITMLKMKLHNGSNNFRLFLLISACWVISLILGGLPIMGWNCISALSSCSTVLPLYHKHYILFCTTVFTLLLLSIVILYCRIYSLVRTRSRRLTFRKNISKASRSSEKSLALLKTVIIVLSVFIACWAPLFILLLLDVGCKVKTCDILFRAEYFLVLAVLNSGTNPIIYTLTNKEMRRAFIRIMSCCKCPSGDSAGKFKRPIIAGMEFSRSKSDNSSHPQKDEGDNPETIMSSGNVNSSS
# Chain of Nuclear receptor subfamily 5 group A member 2 (Homo sapiens) (O00482 whole entry, looked up): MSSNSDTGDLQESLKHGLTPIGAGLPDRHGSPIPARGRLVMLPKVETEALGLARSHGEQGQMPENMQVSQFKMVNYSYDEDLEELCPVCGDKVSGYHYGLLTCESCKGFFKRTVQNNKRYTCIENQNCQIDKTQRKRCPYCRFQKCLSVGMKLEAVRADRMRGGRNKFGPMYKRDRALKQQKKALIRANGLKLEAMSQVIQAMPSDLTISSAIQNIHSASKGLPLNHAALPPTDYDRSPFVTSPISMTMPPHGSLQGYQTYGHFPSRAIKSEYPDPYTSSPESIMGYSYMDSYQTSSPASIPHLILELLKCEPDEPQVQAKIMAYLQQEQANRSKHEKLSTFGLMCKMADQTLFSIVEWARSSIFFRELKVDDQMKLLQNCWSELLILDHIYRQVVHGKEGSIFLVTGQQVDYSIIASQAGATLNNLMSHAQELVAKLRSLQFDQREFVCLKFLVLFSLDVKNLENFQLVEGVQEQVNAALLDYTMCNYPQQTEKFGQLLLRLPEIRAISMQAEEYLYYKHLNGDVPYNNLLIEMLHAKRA
# Chain of Photoreceptor-specific nuclear receptor (Homo sapiens) (Q9Y5X4 whole entry, looked up): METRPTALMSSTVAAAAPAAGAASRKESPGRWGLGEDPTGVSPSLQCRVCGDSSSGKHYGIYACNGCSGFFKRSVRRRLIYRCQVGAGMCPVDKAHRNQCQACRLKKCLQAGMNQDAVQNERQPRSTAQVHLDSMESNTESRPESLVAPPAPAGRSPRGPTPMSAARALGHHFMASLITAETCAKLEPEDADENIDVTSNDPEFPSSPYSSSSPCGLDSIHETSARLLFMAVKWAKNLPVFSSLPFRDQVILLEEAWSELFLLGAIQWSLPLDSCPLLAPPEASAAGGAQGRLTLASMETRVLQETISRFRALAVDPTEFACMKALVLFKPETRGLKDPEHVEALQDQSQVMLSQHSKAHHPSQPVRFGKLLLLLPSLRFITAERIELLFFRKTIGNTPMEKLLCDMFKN
# Chain of Galanin receptor type 2 (Homo sapiens) (O43603 whole entry, looked up): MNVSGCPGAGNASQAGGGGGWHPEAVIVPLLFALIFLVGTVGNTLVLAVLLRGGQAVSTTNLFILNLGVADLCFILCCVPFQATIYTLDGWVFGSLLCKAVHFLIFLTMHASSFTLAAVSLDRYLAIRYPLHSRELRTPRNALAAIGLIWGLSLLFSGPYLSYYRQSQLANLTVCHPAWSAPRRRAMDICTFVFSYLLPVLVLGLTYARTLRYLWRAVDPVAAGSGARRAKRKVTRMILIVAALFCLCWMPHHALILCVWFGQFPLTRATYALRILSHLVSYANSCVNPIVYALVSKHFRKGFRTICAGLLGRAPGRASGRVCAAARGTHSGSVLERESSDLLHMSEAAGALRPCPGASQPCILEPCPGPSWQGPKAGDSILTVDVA
compound,measurement,setting,value
O=C(NCc1ccccc1)c1ccc(S(=O)(=O)Nc2cccc(C(F)(F)F)c2)cc1,activation,[1],10.8%
same,activation,[2],17%
same,activation,[3],12%
same,inhibition,[4],16.6%
same,activation,[5],19.8% (active)
CC(=O)c1ccc(Oc2cc(C)nc(-n3nc(C)cc3C)n2)cc1,inhibition,[6],63.5% (active)
same,inhibition,[7],57.9% (active)
Cc1ccc2[nH]c(=O)c(CN(CCCN(C)C)C(=O)Nc3cccc(Cl)c3)cc2c1,inhibition,[6],-15.6%
same,inhibition,[7],6.49%
CCn1c(SCC(=O)Nc2nccs2)nnc1-c1ccncc1,inhibition,[6],3.83%
same,inhibition,[7],8.72%
COc1ccccc1C1C2=C(COC2=O)Nc2cc3c(cc21)OCO3 (centres undefined),inhibition,[6],88.1% (active)
same,inhibition,[7],82.9% (active)
CCOc1cc(C(=O)N2CCc3cc(OC)c(OC)cc3C2)ccc1OC(F)F,inhibition,[6],85.3% (active)
same,inhibition,[7],59.4% (active)
same,inhibition,[8],-28%
same,inhibition,[9],14.7%
CN(c1ccc2nc3ccccc3c(=O)n2n1)C1CCCCC1,inhibition,[6],72.9% (active)
same,inhibition,[7],9.18%
same,inhibition,[10],59.8% (active)
same,inhibition,[11],48.9% (active)
same,inhibition,[12],-5.95%
same,inhibition,[13],23.2%
same,inhibition,[14],43.9%
same,inhibition,[15],10.8%
same,inhibition,[16],59.8% (active)
same,inhibition,[17],14.8%
same,inhibition,[18],57.6% (active)
same,inhibition,[19],18%
same,inhibition,[8],50.9% (active)
same,inhibition,[9],86% (active)
same,inhibition,[20],64.8% (active)
same,inhibition,[21],87.9% (active)
O=C(Nc1ccccc1)c1nnsc1S(=O)(=O)c1ccc(Cl)cc1,inhibition,[22],45.8% (active)
same,inhibition,[23],66.7% (active)
same,inhibition,[24],116% (active)
same,inhibition,[25],37.5%
same,inhibition,[26],65.2% (active)
same,inhibition,[27],10.3%
